Screening data (PubChem)
Tg IFNy HTS: inhibitors of Toxoplasma gondii growth with IFN-gamma | hit rate 3.8% among 69,000 | Toxoplasma gondii growth in IFN-gamma-treated host cells; active compounds read low | AID 1259416 | activity change, negative = inhibition, % (test concentration not listed); in the data active means activity change below about -70%, passing the limit was not always enough;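 further: host cells are HeLa cells infected with Toxoplasma gondii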
* hit, by the source's call; ! = not confirmed by another sample. The full list was thinned out, with hits kept by preference.

`COc1cccc(CCNC(=O)CCN2CCCCO2)c1` gave Tg IFNy HTS 7.0.
`COc1ccc2c(c1OC)C(=O)OC2[C@H]1c2c(cc3c(c2OC)OCO3)CCN1C` (stereo partly specified) gave Tg IFNy HTS 23.7.
`Cc1noc(C)c1CN1CCCn2nnc(COCCO)c2C1` gave Tg IFNy HTS -4.6.
O=c1n(Cc2ccncc2)nc(C(F)(F)F)c2cccn12 was read as Tg IFNy HTS 10.5.
COc1ccc(S(=O)(=O)Nc2ccc3c(c2)C(=O)N([C@H](C)CO)C[C@@H](C)[C@H](CN(C)S(=O)(=O)c2ccc(Cl)cc2)OCCCC[C@H](C)O3)cc1 was read as Tg IFNy HTS -112.8*.
Fc1cnc(N2CCO[C@@H]3[C@H]2CC[C@H]3OCc2ccccn2)nc1 was read as Tg IFNy HTS 1.4.
`Cc1ccc(C)c(-c2coc(-c3ccc(NC(=O)Nc4ccc5c(c4)OCCO5)cc3)n2)c1` gave Tg IFNy HTS 152.4.
For OC1(c2ccccc2)c2ccccc2-c2ccccc21 the results were Tg IFNy HTS 25.5.
`COc1ccc(N2CCN(Cc3cnc[nH]3)C(C)C2)cc1` (stereo unspecified) gave Tg IFNy HTS 5.7.
Screening CCc1ccc(NC(=O)C(=O)NCCc2sc(-c3cccc(C)c3)nc2C)cc1 returned Tg IFNy HTS 70.8.
`CN(CCNC(=O)Cn1c(=O)oc2ccc(Cl)cc21)c1ccccc1` gave Tg IFNy HTS -2.9.
For Cc1nc(N2CCN(c3ccccc3)CC2)nc2c1C(=O)CC(c1ccccc1F)C2 (stereo unspecified) the results were Tg IFNy HTS -24.6.
Screening CC1Cc2ccccc2N1c1ncnc2c1nnn2Cc1ccccc1Cl (stereo unspecified) returned Tg IFNy HTS -94.3*.
For CC(Cn1ccc2ccccc21)NCC(=O)Nc1cnccn1 (stereo unspecified) the results were Tg IFNy HTS 20.9.
For CC1CCN(C(=O)c2cc3cccnc3n(Cc3ccc(F)cc3)c2=O)CC1 the results were Tg IFNy HTS 14.6.
CN(Cc1ccccn1)C(=O)c1cc(-c2cnc(-c3cccc(F)c3)nc2)cn1C was read as Tg IFNy HTS 170.0.
`CCNC(=O)/C=C/c1cccc(Br)c1` gave Tg IFNy HTS 30.8.
For CCOC(=O)N1CCC2(CC1)OC(=O)C(C)=C2C(=O)Nc1ccc(F)cc1F the results were Tg IFNy HTS 68.8.
CCOc1ccccc1NC(=O)c1cnccn1 was read as Tg IFNy HTS -45.6.
Screening COCCN1C(=O)CCc2cc(NS(=O)(=O)c3ccc(CC(C)C)cc3)ccc21 returned Tg IFNy HTS -78.8*.
`Cc1ccccc1NC(=O)c1nnn(Cc2nc(-c3ccc(OC(C)C)cc3)oc2C)c1C` gave Tg IFNy HTS -39.4.
CCC(C)Nc1ncnc2cc(OC)c(OC)cc12 (stereo unspecified) was read as Tg IFNy HTS -0.7.
For Cc1c2oc3c(C)ccc(C(=O)OC(C)C4NC(=O)C(C(C)C)N(C)C(=O)CN(C)C(=O)C5CCCN5C(=O)C(C(C)C)NC4=O)c3nc-2c(C(=O)OC(C)C2NC(=O)C(C(C)C)N(C)C(=O)CN(C)C(=O)C3CCCN3C(=O)C(C(C)C)NC2=O)c(N)c1=O (stereo unspecified) the results were Tg IFNy HTS -82.7*.
For CCNS(=O)(=O)c1ccc(-c2oc3cc(S(=O)(=O)NCC)ccc3c2Cl)cc1 the results were Tg IFNy HTS -78.1*.
Screening CCOC(=O)c1ccc2c(c1)N(Cc1nc(-c3cccc(C)c3)oc1C)C(=O)c1ccccc1S2 returned Tg IFNy HTS -42.8.
`Cc1c[nH]c(CN2CCCC(CCc3ccccc3F)C2)c(C)c1=O` (stereo unspecified) gave Tg IFNy HTS -89.2*.
`CC(=O)N1CCC2(CC1)OC(=O)C(C)=C2C(=O)NCCCN1C(C)CCCC1C` (stereo unspecified) gave Tg IFNy HTS 25.0.
Screening CC[C@@H](C(=O)[C@@H](C)[C@@H](O)[C@H](C)[C@@H]1O[C@@H]([C@@H](CC)C(=O)O)CC[C@@H]1C)[C@H]1OC2(C=C[C@@H](O)[C@]3(CC[C@@](C)(C4CC[C@](O)(CC)[C@H](C)O4)O3)O2)[C@H](C)C[C@@H]1C (stereo partly specified) returned Tg IFNy HTS -83.8*.
For CSc1nsc(SCC(=O)Nc2ccc(C)cc2)n1 the results were Tg IFNy HTS 98.9.
For CC1=C(C(=O)NCCN2CCOCC2)C2(CCN(S(=O)(=O)c3cccs3)CC2)OC1=O the results were Tg IFNy HTS 39.1.
N#Cc1cnn(-c2ncnc3c2cnn3-c2ccccc2)c1N was read as Tg IFNy HTS -93.4*.
Cn1c(CN2CCCC(Cc3nc4ccccc4[nH]3)C2)nc2ccccc21 (stereo unspecified) was read as Tg IFNy HTS 39.5.
`O=C(c1cc(=O)n(-c2ccccc2)[nH]1)N1CCCC(Nc2ccc(F)cc2)C1` (stereo unspecified) gave Tg IFNy HTS 354.0.
Screening COc1cccc(-c2cn[nH]c2C2CCN(C(=O)c3ccc(C)[nH]c3=O)CC2)c1 returned Tg IFNy HTS 5.8.
`O=C(Nc1ccccc1-c1ccccc1)c1ccc2c(c1)[nH]c(=O)n2C1CCCC1` gave Tg IFNy HTS -92.3*.
Cn1cccc1-c1cc(C(=O)N2CCc3c(nc[nH]c3=O)C2)[nH]n1 was read as Tg IFNy HTS -6.9.
`CCCCc1nc2ccccc2c(=O)n1NC(=O)c1c(O)c2ccccc2n(CCC)c1=O` gave Tg IFNy HTS -113.8*.
Screening O=c1ccc2cc(S(=O)(=O)N3CCCC3)ccc2[nH]1 returned Tg IFNy HTS inactive.
Screening CN1CCO[C@H]2CN(C(=O)c3ccc4[nH]ccc4c3)CC[C@@H]2C1 returned Tg IFNy HTS -23.4.
Screening O=c1oc2ccccc2cc1-c1csc(-c2ccccc2Cl)n1 returned Tg IFNy HTS 5.6.
For CCc1ccccc1NC(=O)C(=O)N1CCCn2nc(C(=O)N3CCCC3)cc2C1 the results were Tg IFNy HTS 55.4.
Screening Cc1ccc(C2c3[nH]c4ccccc4c3CCN2C(=O)c2ccccc2)cc1 (stereo unspecified) returned Tg IFNy HTS inactive.
For O=C(Cn1ncc2c(N3CCN(c4ccccn4)CC3)ncnc21)Nc1ccc(Cl)cn1 the results were Tg IFNy HTS -82.9*.
`CC(C)c1ccc(C(=O)Nc2ccccc2)cc1` gave Tg IFNy HTS -9.2.
For Cc1nc(CN2CCC3(CC2)COCCN3C)cs1 the results were Tg IFNy HTS -57.7.
COCCN1C2(CCN(Cc3nccs3)C2)c2ccccc2S1(=O)=O (stereo unspecified) was read as Tg IFNy HTS 2.7.
Screening CCCc1cc(C(=O)N2CCC3(CC2)CNC(=O)C3)cs1 returned Tg IFNy HTS -8.1.
Screening COc1ccc2c(c1)C=C(CN(CCN(C)C)Cc1cccnc1)CO2 returned Tg IFNy HTS 44.8.
For Cc1ccc(F)cc1S(=O)(=O)N1CCC(c2nc(C(=O)N3CCCC3)c(C)o2)CC1 the results were Tg IFNy HTS -82.0*.
Screening CC(C)C(C)NC(=O)c1ncn2c1CN(CC1CC1)S(=O)(=O)c1ccccc1-2 (stereo unspecified) returned Tg IFNy HTS -12.8.
CSCc1noc(CNc2nc(C(C)(C)C)nc3c2cnn3C)n1 was read as Tg IFNy HTS -1.3.
Screening NS(=O)(=O)c1ccc(CCC(=O)N[C@@H]2CCC(=O)N[C@H]2c2cccs2)cc1 returned Tg IFNy HTS 53.5.
`CC(=O)N1C(=O)C2(N=C(N)NC(Nc3cccc(C(F)(F)F)c3)=N2)c2ccccc21` (stereo unspecified) gave Tg IFNy HTS 11.6.
`O=C(Nc1ccc(Oc2c(F)c(F)c(F)c(F)c2F)cc1)OC1CCN2Cc3ccccc3N=C12` (stereo unspecified) gave Tg IFNy HTS -98.8*.
